# From PubChem BioAssay (NCATS)
# Inconclusive results are not listed. Entries that show only a call come without a potency. A number with no mark means an inactive call. The source made the active and inactive calls. Calls follow the shape of the dose curve; as a rule, active = well fitted curve in the direction sought with a large enough effect; inconclusive = small, poorly fitted or top-dose-only effect, or another doubt; inactive = no such curve, though single readings can be large; an effect the other way counts as inactive or inconclusive.
# Key:
# [1] = P-glycoprotein substrates identified in KB-8-5-11 adenocarcinoma cell line, qHTS therapeutic library screen (AID 1346987); also: nearly all actives have a fitted effect of over 65% in size
# Method in brief: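 KB-8-5-11, a colchicine-selected P-gp-overexpressing KB-3-1 subline, was grown without colchicine for the assay. Cells were seeded at 500 cells/well, dosed in concentration-response and incubated 72 h at 37 degree C, 5% CO2. Viability was read by CellTiter-Glo luminescence.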
# [2] = NS1 protein of Zika virus - qHTS assay to identify small molecule inhibitors in human HEK 293 cells (AID 1347053); also: nearly all actives have a fitted effect of over 55% in size
# Method in brief: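 HEK 293; 20 h pre-culture, 37 C/5% CO2; cpd 1 h pre-infection; ZIKV MR766, MOI = 0.5, 24 h, 37 C; TR-FRET NS1 readout (two anti-NS1 Abs); norm. to no-virus vs infected.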
# [3] = qHTS of pediatric cancer cell lines to identify multiple opportunities for drug repurposing: Primary screen for TC32 cells (AID 1347089); also: nearly all actives have a fitted effect of over 60% in size
# Method in brief: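 Luminescent ATP read-out (CellTiter-Glo) of metabolically active TC32 cells after 48 h exposure. Concentration-response curves came from 11-point (MIPE, 0.78 nM–46 µM) or 8-point (NPC, 0.59 nM–46 µM) primary titrations; follow-up used 11 points.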
# [4] = qHTS of pediatric cancer cell lines to identify multiple opportunities for drug repurposing: Primary screen for DAOY cells (AID 1347090); also: nearly all actives have a fitted effect of over 55% in size
# Method in brief: (§1)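 Cell viability, CellTiter-Glo luminescence; 500-1,000 cells/well, 8- or 11-point titration, 48 h compound exposure at 37 degrees C, 5% CO2. Controls: DMSO neutral, bortezomib 2.3 µM final as positive.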
# [5] = qHTS of pediatric cancer cell lines to identify multiple opportunities for drug repurposing: Primary screen for SJ-GBM2 cells (AID 1347091)
# Method in brief: as §1
# [6] = qHTS of pediatric cancer cell lines to identify multiple opportunities for drug repurposing: Primary screen for A673 cells (AID 1347092); also: nearly all actives have a fitted effect of over 45% in size
# Method in brief: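 Cell viability of A673 measured by CellTiter-Glo ATP luminescence after 48 hours compound exposure. Dilution series spanned 0.78 nM to 46 µM (MIPE, 11-point) or 0.59 nM to 46 µM (NPC, 8-point); bortezomib 2.3 uM positive control.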
# [7] = qHTS of pediatric cancer cell lines to identify multiple opportunities for drug repurposing: Primary screen for SK-N-MC cells (AID 1347093)
# Method in brief: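 Metabolically active cells were quantified by ATP-dependent luminescence (CellTiter-Glo, 15 min at room temperature) following 48 h treatment. Cells had been plated at 500-1,000 per well and settled for 5 h beforehand.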
# [8] = qHTS of pediatric cancer cell lines to identify multiple opportunities for drug repurposing: Primary screen for BT-37 cells (AID 1347094)
# Method in brief: (§2)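 500-1,000 cells/well; 5 h pre-incubation 37 °C/5% CO2; compound pinned; 48 h; CellTiter-Glo, 15 min RT; luminescence. MIPE 11-pt from 0.78 nM, NPC 8-pt from 0.59 nM final. Bortezomib 2.3 µM final as positive control.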
# [9] = qHTS of pediatric cancer cell lines to identify multiple opportunities for drug repurposing: Primary screen for NB-EBc1 cells (AID 1347095)
# Method in brief: as §2
# [10] = qHTS of pediatric cancer cell lines to identify multiple opportunities for drug repurposing: Primary screen for U-2 OS cells (AID 1347096); also: nearly all actives have a fitted effect of over 50% in size
# Method in brief: (§3)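 Cells (500-1,000/well) rested 5 h, then received compounds for 48 h; metabolically active cells were measured by CellTiter-Glo luminescence. Final concentrations spanned up to 46 µM (MIPE, 11-point) or 0.59 nM-46 µM (NPC, 8-point) in primary screens, 11-point in follow-ups.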
# [11] = qHTS of pediatric cancer cell lines to identify multiple opportunities for drug repurposing: Primary screen for Saos-2 cells (AID 1347097); also: nearly all actives have a fitted effect of over 40% in size
# Method in brief: as §2
# [12] = qHTS of pediatric cancer cell lines to identify multiple opportunities for drug repurposing: Primary screen for SK-N-SH cells (AID 1347098); also: nearly all actives have a fitted effect of over 65% in size
# Method in brief: as §3
# [13] = qHTS of pediatric cancer cell lines to identify multiple opportunities for drug repurposing: Primary screen for NB1643 cells (AID 1347099); also: nearly all actives have a fitted effect of over 50% in size
# Method in brief: as §2
# [14] = qHTS of pediatric cancer cell lines to identify multiple opportunities for drug repurposing: Primary screen for LAN-5 cells (AID 1347100)
# Method in brief: as §3
# [15] = qHTS of pediatric cancer cell lines to identify multiple opportunities for drug repurposing: Primary screen for BT-12 cells (AID 1347101); also: nearly all actives have a fitted effect of over 25% in size
# Method in brief: as §3
# [16] = qHTS of pediatric cancer cell lines to identify multiple opportunities for drug repurposing: Primary screen for Rh18 cells (AID 1347102); also: nearly all actives have a fitted effect of over 65% in size
# Method in brief: as §3
# Potency is read from the fitted curve at half-maximal effect.
SMILES,Potency [1],Potency [2],Potency [3],Potency [4],Potency [5],Potency [6],Potency [7],Potency [8],Potency [9],Potency [10],Potency [11],Potency [12],Potency [13],Potency [14],Potency [15],Potency [16]
CC(C)(C)[N+]([O-])=Cc1ccc(S(=O)(=O)O)cc1S(=O)(=O)O,inactive,inactive,inactive,inactive,inactive,inactive,inactive,inactive,inactive,inactive,inactive,inactive,inactive,inactive,inactive,inactive
C=C1CCC2[C@](C)(CO)C(O)CC[C@]2(C)C1CC=C1C(=O)OCC1O (some centres undefined),inactive,inactive,inactive,inactive,inactive,inactive,inactive,inactive,inactive,inactive,,inactive,inactive,inactive,inactive,inactive
C[C@@H]1CC[C@@]2(OC1)OC1CC3C4CC=C5CC(O)CCC5(C)C4CCC3(C)C1[C@@H]2C (some centres undefined),inactive,inactive,inactive,inactive,inactive,inactive,inactive,inactive,inactive,inactive,inactive,inactive,inactive,inactive,inactive,inactive
CN[C@@H]1C[C@H]2O[C@@](C)([C@H]1OC)n1c3ccccc3c3c4c(c5c6ccccc6n2c5c31)C(=O)N[C@H]4O,1.87 µM (active),0.418 µM (active),2.94 µM (active),0.469 µM (active),0.118 µM (active),0.296 µM (active),0.0372 µM (active),6.85 µM (active),0.166 µM (active),2.96 µM (active),0.235 µM (active),0.607 µM (active),0.526 µM (active),1.32 µM (active),27.3 µM (active),0.59 µM (active)
CC(=O)O[C@H]1C[C@@H]2CC[C@H]3[C@H]4C[C@H]([N+]5(C)CCCCC5)[C@@H](OC(C)=O)[C@@]4(C)CC[C@@H]3[C@@]2(C)C[C@H]1[N+]1(C)CCCCC1,inactive,inactive,inactive,inactive,inactive,inactive,inactive,inactive,inactive,inactive,inactive,inactive,inactive,inactive,inactive,inactive
CN[C@H]1[C@@H](O)[C@@H]2O[C@@H]3O[C@H](C)CC(=O)[C@]3(O)O[C@@H]2[C@@H](NC)[C@H]1O,inactive,inactive,13.1 µM (active),0.296 µM (active),0.59 µM (active),0.0743 µM (active),0.166 µM (active),9.68 µM (active),8.33 µM (active),2.96 µM (active),,6.07 µM (active),1.87 µM (active),0.166 µM (active),1.09 µM (active),1.18 µM (active)
